Reference: PubChem BioAssay (EPA / NIEHS)
Several values for one entry are separate records, joined by “and”; a condition that tells them apart may be missing. Equal values may be shown once. Where a structure was tested more than once in an assay, its records may differ in their call. Activity calls are given as the source filed them. How the source made its calls: active means hit-call score of the fitted dose curve at least 0.9, where 1 is the maximum; inactive means score below 0.9.

Key:
[1] = read-out: TIMP metallopeptidase inhibitor 1 (TIMP1), TIMP1 (gene 7076); assay: BSK_MyoF_TIMP1: BioMAP Diversity Plus: MyoF Assay for TIMP metallopeptidase inhibitor 1 (TIMP1) Biomarker Activity (AID 2284269); details: primary human lung fibroblasts
Procedure, shortened: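 Primary human lung fibroblasts, MyoF multiplex system; chemical exposure 24 h; TIMP-1 by ELISA; positive fitting direction vs DMSO control.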

[2] = read-out: Matrix Metallopeptidase 1 (MMP1), MMP1 (gene 4312); assay: BSK_BF4T_MMP1: BioMAP Diversity Plus: BF4T Assay for Matrix Metallopeptidase 1 (MMP1) Biomarker Activity (AID 2284270); details: primary human bronchial epithelial cells with fibroblasts
Procedure, shortened: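 Co-culture of human bronchial epithelial cells and dermal fibroblasts; MMP-1 levels measured by ELISA 24 hours after chemical dosing, relative to DMSO. Cytotoxicity checked in parallel cultures by SRB total-protein staining.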

[3] = read-out: Matrix Metallopeptidase 3 (MMP3), MMP3 (gene 4314); assay: BSK_BF4T_MMP3: BioMAP Diversity Plus: BF4T Assay for Matrix Metallopeptidase 3 (MMP3) Biomarker Activity (AID 2284271); details: primary human bronchial epithelial cells with fibroblasts
Procedure, shortened: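 Co-culture of human bronchial epithelial cells and dermal fibroblasts dosed 24 h; MMP-3 measured by ELISA, positive-direction fit versus DMSO. Cytotoxicity tracked by SRB total-protein staining (560 nm) in parallel cultures.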

[4] = read-out: Tissue plasminogen activator (tPA), PLAT (gene 5327); assay: BSK_BF4T_tPA: BioMAP Diversity Plus: BF4T Assay for Tissue plasminogen activator (tPA) Biomarker Activity (AID 2284272); details: primary human bronchial epithelial cells with fibroblasts
Procedure, shortened: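 tPA level quantified by ELISA at 24 h post-treatment in bronchial epithelial/dermal fibroblast co-cultures, gain of signal scored against DMSO baseline. Parallel cultures stained with 0.1% SRB (560 nm) to flag overt cytotoxicity.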

[5] = read-out: Plasminogen Activator Inhibitor-1 (PAI1), SERPINE1 (gene 5054); assay: BSK_BF4T_PAI1: BioMAP Diversity Plus: BF4T Assay for Plasminogen Activator Inhibitor-1 (PAI1) Biomarker Activity (AID 2284273); details: primary human bronchial epithelial cells with fibroblasts
Procedure, shortened: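 Co-culture of human bronchial epithelial cells and dermal fibroblasts exposed to compound for 24 h. PAI-1 measured by ELISA; activity fitted in positive direction versus DMSO. Parallel SRB staining assessed overt cytotoxicity.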

[6] = BSK_BF4T_SRB: Viability Assessment in the BioMAP Diversity Plus: BF4T Assay (AID 2284274); details: primary human bronchial epithelial cells with fibroblasts;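 on AC50: total cell protein by sulforhodamine B staining as a cytotoxicity measure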
Procedure, shortened: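 Co-culture of human bronchial epithelial cells and dermal fibroblasts (BioMAP BF4T) exposed 24 h. Total protein by sulforhodamine B staining (0.1% SRB after 10% TCA fixation, 560 nm) in parallel cultures; fitted vs DMSO.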

[7] = read-out: urokinase Plasminogen Activator (uPA), PLAU (gene 5328); assay: BSK_BF4T_uPA: BioMAP Diversity Plus: BF4T Assay for urokinase Plasminogen Activator (uPA) Biomarker Activity (AID 2284275); details: primary human bronchial epithelial cells with fibroblasts
Procedure, shortened: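 Co-culture of human bronchial epithelial cells and dermal fibroblasts; uPA quantified by ELISA 24 hours after dosing, fitted relative to DMSO. Parallel SRB total-protein staining assessed overt cytotoxicity.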

[8] = read-out: Matrix Metallopeptidase 9 (MMP9), MMP9 (gene 4318); assay: BSK_BF4T_MMP9: BioMAP Diversity Plus: BF4T Assay for Matrix Metallopeptidase 9 (MMP9) Biomarker Activity (AID 2284276); details: primary human bronchial epithelial cells with fibroblasts
Procedure, shortened: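 Co-culture of human bronchial epithelial cells and dermal fibroblasts dosed for 24 h; MMP-9 quantified by ELISA and fitted upward versus DMSO. Cytotoxicity monitored in parallel cultures by SRB total-protein staining at the biomarker time point.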

[9] = read-out: Interleukin-8 (IL8), CXCL8 (gene 3576); assay: BSK_IMphg_IL8: BioMAP Diversity Plus: IMphg Assay for Interleukin-8 (IL8) Biomarker Activity (AID 2284277); details: primary human endothelial cells with macrophages
Procedure, shortened: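 Co-culture of human venular endothelial cells and macrophages exposed to chemicals for 24 h; IL-8 quantified by ELISA and compared against the DMSO baseline, with SRB total-protein staining in parallel cultures for cytotoxicity.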

[10] = read-out: Intercellular Adhesion Molecule 1 (ICAM1), ICAM1 (gene 3383); assay: BSK_BE3C_ICAM1: BioMAP Diversity Plus: BE3C Assay for Intercellular Adhesion Molecule 1 (ICAM1) Biomarker Activity (AID 2284278); details: primary human bronchial epithelial cells;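 on outcome: cell-surface ICAM-1 protein level quantified by ELISA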
Procedure, shortened: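 Primary human bronchial epithelial cells were exposed to compound for 24 h, after which cell-surface ICAM-1 was quantified by ELISA. Activity was fitted in the gain-of-signal direction against DMSO as negative control and baseline.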

[11] = read-out: Interferon-inducible T-cell alpha chemoattractant (ITAC), CXCL11 (gene 6373); assay: BSK_BE3C_ITAC: BioMAP Diversity Plus: BE3C Assay for Interferon-inducible T-cell alpha chemoattractant (ITAC) Biomarker Activity (AID 2284279); details: primary human bronchial epithelial cells
Procedure, shortened: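 Steps: dose human bronchial epithelial cells with chemical; incubate 24 h; measure I-TAC by ELISA; fit endpoint in positive direction against DMSO control. Cytotoxicity was checked in parallel cultures by SRB staining at harvest.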

[12] = read-out: Interleukin-8 (IL8), CXCL8 (gene 3576); assay: BSK_BE3C_IL8: BioMAP Diversity Plus: BE3C Assay for Interleukin-8 (IL8) Biomarker Activity (AID 2284280); details: primary human bronchial epithelial cells
Procedure, shortened: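 IL-8 signal gain, normalised to DMSO vehicle, was scored after a 24 h chemical exposure of primary human bronchial epithelial cells, with detection by ELISA.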

[13] = read-out: Epidermal growth factor receptor (EGFR), EGFR (gene 1956); assay: BSK_BE3C_EGFR: BioMAP Diversity Plus: BE3C Assay for Epidermal growth factor receptor (EGFR) Biomarker Activity (AID 2284281); details: primary human bronchial epithelial cells
Procedure, shortened: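 Compound is added to human bronchial epithelial cells, cells incubate 24 h, then EGFR is detected by ELISA. Values reflect positive-direction fitting relative to DMSO.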

[14] = read-out: Matrix Metallopeptidase 9 (MMP9), MMP9 (gene 4318); assay: BSK_BE3C_MMP9: BioMAP Diversity Plus: BE3C Assay for Matrix Metallopeptidase 9 (MMP9) Biomarker Activity (AID 2284283); details: primary human bronchial epithelial cells
Procedure, shortened: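 Human primary bronchial epithelial cells exposed 24 h to compound. MMP9 quantified by ELISA. SRB total-protein staining of parallel cultures assesses cytotoxicity. Positive-direction fit relative to DMSO.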

[15] = read-out: Plasminogen activator inhibitor-1 (PAI1), SERPINE1 (gene 5054); assay: BSK_CASM3C_PAI1: BioMAP Diversity Plus: CASM3C Assay for Plasminogen activator inhibitor-1 (PAI1) Biomarker Activity (AID 2284284); details: primary human coronary artery smooth muscle cells;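 further: PAI-1 protein level measured by ELISA 24 h after dosing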
[16] = read-out: Monocyte Chemoattractant Protein-1 (MCP1), CCL2 (gene 6347); assay: BSK_hDFCGF_MCP1: BioMAP Diversity Plus: hDFCGF Assay for Monocyte Chemoattractant Protein-1 (MCP1) Biomarker Activity (AID 2284285); details: primary human foreskin fibroblasts
Procedure, shortened: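 Human foreskin fibroblasts (hDFCGF system) were exposed to compound and secreted MCP-1 was measured by ELISA after 24 hours. Activity was fitted relative to DMSO. Cytotoxicity was checked by SRB total-protein staining in parallel cultures.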

[17] = read-out: Vascular cell adhesion molecule 1 (VCAM1), VCAM1 (gene 7412); assay: BSK_IMphg_VCAM1: BioMAP Diversity Plus: IMphg Assay for Vascular cell adhesion molecule 1 (VCAM1) Biomarker Activity (AID 2284286); details: primary human endothelial cells with macrophages
Procedure, shortened: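 Human venular endothelial cells co-cultured with macrophages; VCAM-1 quantified by ELISA 24 h after dosing, fitted in the positive direction against DMSO. Cytotoxicity was checked in parallel cultures by SRB total-protein staining (0.1% SRB after 10% TCA fixation, 560 nm).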

[18] = read-out: Intercellular Adhesion Molecule 1 (ICAM1), ICAM1 (gene 3383); assay: BSK_hDFCGF_ICAM1: BioMAP Diversity Plus: hDFCGF Assay for Intercellular Adhesion Molecule 1 (ICAM1) Biomarker Activity (AID 2284287); details: primary human foreskin fibroblasts
Procedure, shortened: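 Primary human foreskin fibroblasts (hDFCGF system) dosed with chemical; ICAM-1 quantified by ELISA at 24 h relative to DMSO. Parallel SRB total-protein staining to assess overt cytotoxicity.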

O=C(O)C(F)(F)C(F)(F)C(F)(F)OC(F)(C(F)(F)F)C(F)(F)F
outcome [1]: inactive | outcome [2]: inactive | AC50 [3]: 39.5 µM (active) | outcome [3]: inactive | outcome [4]: inactive | outcome [5]: inactive | outcome [6]: inactive | outcome [7]: inactive | outcome [8]: inactive | AC50 [9]: 16.1 µM (active) | outcome [9]: inactive | outcome [10]: inactive | outcome [11]: inactive | outcome [12]: inactive | outcome [13]: inactive | AC50 [14]: 6.87 µM (active) | outcome [14]: inactive | outcome [15]: inactive | outcome [16]: inactive | outcome [17]: inactive | outcome [18]: inactive

Cc1ccc(S(=O)(=O)C(I)I)cc1
AC50 [1]: 5.97 µM (active)

CCN(CC)c1ccc(C=O)c(O)c1
outcome [1]: inactive

O=S(=O)(Cl)C(F)(F)C(F)(F)C(F)(F)C(F)(F)C(F)(F)C(F)(F)C(F)(F)C(F)(F)F
outcome [1]: inactive | outcome [2]: inactive | outcome [3]: inactive | AC50 [4]: 23.2 µM (active) | outcome [4]: inactive | AC50 [5]: 44.9 µM (active) and 44.6 µM (active) | AC50 [6]: 50.8 µM (active) and 46.8 µM (active) | AC50 [7]: 30 µM (active) | outcome [7]: inactive | AC50 [8]: 49.2 µM (active) and 47.7 µM (active) | AC50 [9]: 36.7 µM (active) | outcome [9]: inactive | AC50 [10]: 54.9 µM (active) and 54.8 µM (active) | AC50 [12]: 41.3 µM (active) and 21.5 µM (active) | AC50 [13]: 22.7 µM (active) and 30 µM (active) | AC50 [14]: 55.1 µM (active) and 55.2 µM (active) | outcome [15]: inactive | outcome [16]: inactive | outcome [17]: inactive | outcome [18]: inactive

Cc1cc(C)c(O)c(C(C)(C)C)c1
AC50 [1]: 31.6 µM (active)

CCN(CC)c1ccc(N=Nc2ccccc2)cc1
outcome [1]: inactive

Cc1ccc(O)c(-n2nc3ccccc3n2)c1
outcome [1]: inactive

O=C=NCc1cccc(CN=C=O)c1
outcome [1]: inactive

O=C1c2c(O)ccc(Nc3ccc(CCO)cc3)c2C(=O)c2c([N+](=O)[O-])ccc(O)c21
outcome [1]: inactive

CC1=CC2C3C=CC(C3)C2C1C (stereo not drawn)
outcome [1]: inactive

C=CC(=O)OCC(F)(F)C(F)(F)C(F)(F)COC(=O)C=C
AC50 [1]: 16.9 µM (active) and 13.9 µM (active) | AC50 [2]: 50.2 µM (active) | outcome [2]: inactive | outcome [3]: inactive | AC50 [4]: 8.12 µM (active) | AC50 [5]: 20.7 µM (active) and 23.4 µM (active) | AC50 [6]: 43.4 µM (active) and 47.1 µM (active) | AC50 [7]: 30 µM (active) and 25.7 µM (active) | AC50 [8]: 21.5 µM (active) and 21.8 µM (active) | AC50 [9]: 50.7 µM (active) and 45.9 µM (active) | AC50 [10]: 38.5 µM (active) and 35.5 µM (active) | AC50 [12]: 13.2 µM (active) and 8.09 µM (active) | outcome [13]: inactive | AC50 [14]: 8.23 µM (active) and 8.72 µM (active) | AC50 [15]: 46 µM (active) and 48.8 µM (active) | AC50 [16]: 2.84 µM (active) and 2.59 µM (active) | AC50 [17]: 35 µM (active) and 40 µM (active) | AC50 [18]: 2.6 µM (active) and 2.45 µM (active)

C[C@]12CC[C@H]3C(=CCc4cc(O)ccc43)[C@@H]1CCC2=O
outcome [1]: inactive

O=C1C=CC(=O)N1c1ccc(Cc2ccc(N3C(=O)C=CC3=O)cc2)cc1
AC50 [1]: 5.94 µM (active)

OCC(F)(F)C(F)(F)C(F)(F)C(F)(F)C(F)(F)C(F)(F)C(F)(F)C(F)(F)CO
outcome [1]: inactive | outcome [2]: inactive | AC50 [3]: 19.3 µM (active) | outcome [3]: inactive | AC50 [4]: 9.85 µM (active) and 12.6 µM (active) | AC50 [5]: 15.1 µM (active) and 13.6 µM (active) | AC50 [6]: 26.2 µM (active) and 30 µM (active) | outcome [7]: inactive | AC50 [8]: 27.6 µM (active) and 23.7 µM (active) | AC50 [9]: 48.8 µM (active) and 48.9 µM (active) | AC50 [10]: 44.7 µM (active) and 40.3 µM (active) | AC50 [12]: 19.7 µM (active) and 5.95 µM (active) | AC50 [13]: 30 µM (active) and 25.2 µM (active) | AC50 [14]: 34.8 µM (active) and 22.1 µM (active) | outcome [15]: inactive | AC50 [16]: 51 µM (active) and 42.3 µM (active) | AC50 [17]: 51.5 µM (active) and 54.6 µM (active) | AC50 [18]: 54.5 µM (active) and 46.2 µM (active)

Cc1cc(O)c(C(C)(C)C)cc1C(C)(C)C
AC50 [1]: 7.71 µM (active)

Brc1nc2ccccc2s1
outcome [1]: inactive

CCN(CC)c1ccc2c(c1)Oc1cc(N(CC)CC)ccc1C21OC(=O)c2ccccc21
outcome [1]: inactive

O=C(Cl)C(F)(F)C(F)(F)C(F)(F)C(F)(F)C(F)(F)C(F)(F)F
outcome [1]: inactive | outcome [2]: inactive | outcome [3]: inactive | outcome [4]: inactive | outcome [5]: inactive | outcome [6]: inactive | outcome [7]: inactive | outcome [8]: inactive | AC50 [9]: 15.8 µM (active) and 21.5 µM (active) | outcome [9]: inactive | outcome [10]: inactive | outcome [12]: inactive | outcome [13]: inactive | outcome [14]: inactive | outcome [15]: inactive | outcome [16]: inactive | outcome [17]: inactive | outcome [18]: inactive
